# Measured values from the supplement of paper PMC9897528.
# System: Scedosporium aurantiacum CBS 136046
# Assay: growth inhibition relative to DMSO control (OD600); higher = more antifungal activity, active = 80 or more; extreme values may be limits of the assay
# Details: 5 µM; 72 h; 37 °C
# 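Note: conidia screened in RPMI 1640 medium under 5% CO2, growth read by spectrophotometer, medium with 0.5% DMSO serving as the untreated reference.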
row,Compound,growth inhibition
1,O=C(NCc1cccc2ccccc12)c1cccs1,0% (inactive)
2,CN1CCN(c2ccc3[nH]c(-c4ccc5[nH]c(-c6ccc(O)cc6)nc5c4)nc3c2)CC1,11.7% (inactive)
3,FC(F)(F)c1cc(C(F)(F)F)c2ccc3nc(-c4nnco4)cn3c2n1,4.29% (inactive)
4,CCc1nc(N)nc(N)c1C#CCc1ccccc1,30.8% (inactive)
5,Nc1ccc2oc(=O)ccc2c1I,8.52% (inactive)
6,OB1OCc2c1ccc(Cl)c2F,0.00748% (inactive)
7,NC(=O)[C@@H]1CC[C@@H]2CN1C(=O)N2OS(=O)(=O)O,0% (inactive)
8,C[C@@H](NC(=O)c1cccc(-c2cnc(-c3cc4ccccc4cn3)[nH]2)c1)c1ccc(F)cc1,18.9% (inactive)
9,CC(C)c1cc2c(cc1S(=O)(=O)O)[C@@]1(C)CCC[C@@](C)(C(=O)O)[C@@H]1CC2,30% (inactive)
10,Clc1cccc(-c2nnc(-c3ccccc3)o2)c1,1.29% (inactive)
11,CCCCCCCCC(CP(=O)(O)C(C)N)C(=O)O (stereo not drawn),6.14% (inactive)
12,Cn1cc(NC(=O)c2cc(NC(=O)c3ccc(/C=C/c4cnc5ccccc5c4)cc3)cn2C)cc1C(=O)NCCN1CCOCC1,0% (inactive)
13,O=C(/C=C/n1cnc(-c2cc(C(F)(F)F)cc(C(F)(F)F)c2)n1)NNc1cnccn1,26.3% (inactive)
14,COC(=O)Nc1nc2c(C)cccc2[nH]1,0% (inactive)
15,CC(=O)O[C@H]1C[C@@]2(C)[C@@H](C[C@@H](O)[C@H]3[C@@]4(C)CC[C@@H](O)[C@@H](C)[C@@H]4CC[C@@]32C)/C1=C(\CCC=C(C)C)C(=O)O,19.6% (inactive)
16,CSc1ccc2c(c1)C(N1CCN(C)CC1)Cc1ccccc1S2 (stereo not drawn),46.7% (inactive)
17,CCNC(=O)Nc1cc2c(-c3ccnc(C)c3)ccc(CNC(=O)OC)c2cn1,13.3% (inactive)
18,O=[N+]([O-])c1cn(Cc2nc(O)nc(O)c2Br)cn1,20.5% (inactive)
19,CC(C)Nc1ncnc2c1cnn2-c1ccc(Cl)cc1,10.7% (inactive)

row,Compound,growth inhibition
1,CC(C)Oc1ccc(-c2nc(-c3cccc4c3CC[C@@H]4NCCO)no2)cc1C#N,25.4% (inactive)
2,COc1ccc(-n2cnc3cc(NCc4ccco4)ccc32)cc1,9.11% (inactive)
3,CN(C(=O)C1(c2ccc(Cl)cc2)CCC1)c1ccccc1,13.9% (inactive)
4,COc1c(NC(=O)[C@H]2CC[C@@H](COc3ccc([N+](=O)[O-])cc3)CC2)c(F)cc2c(=O)c(C(=O)O)cn(C3CC3)c12,15.5% (inactive)
5,CCc1c(O)nc2ccc(F)cc2c1OCC1CCC1,23.8% (inactive)
6,C/C(=N\NC(=O)C1CC1c1ccccc1)c1ccc(NC(=O)c2ccco2)cc1 (stereo not drawn),1.06% (inactive)
7,Nc1nc(C(F)(F)F)cc2c1[nH]c(=O)n2Cc1ccccc1,18.8% (inactive)
8,O=c1ccc2ncc(=O)n3c2n1CC3CN1CCC(NCc2cc3c(cn2)OCCC3)CC1 (stereo not drawn),0% (inactive)
9,O=C(Nc1nnc(-c2ccc(Cl)cc2)o1)c1ccc(F)cc1,48.5% (inactive)
10,Oc1ccc(NCc2ccccc2OCc2ccccc2)cc1,10% (inactive)
11,CC(C)n1cnc2c(NCc3ccccc3)nc(NCc3ccccc3)nc21,39.6% (inactive)
12,NC(=O)C(c1ccccc1)(c1ccccc1)[C@H]1CCCN(CCc2ccc3c(c2)CCO3)C1,13.5% (inactive)
13,CN(Cc1ccc(C(C)(C)C)cc1)Cc1cccc2ccccc12,37.7% (inactive)
14,CCc1cc(Cc2cnc(N)nc2N)cc2c1N(C)CCC2C (stereo not drawn),16.8% (inactive)
15,CCCCc1ccc(-c2nc(C)c(C(=O)OC)s2)cc1,12.4% (inactive)
16,CCCCCOc1ccc(/C=C2\Oc3c(ccc(O)c3O)C2=O)c(O)c1,1.85% (inactive)
17,C=C[C@]1(C)C[C@@H](OC(=O)CS[C@@H]2C[C@H]3CC[C@@H](C2)N3C)[C@]2(C)[C@H](C)CC[C@]3(CCC(=O)[C@H]32)[C@@H](C)[C@@H]1O,35.7% (inactive)
18,CC(C)(C)c1ccc(Oc2ccc(N)cc2)cc1,15.8% (inactive)
19,N#C/C(=C1/SC[C@H](c2ccc(Cl)cc2Cl)S1)n1ccnc1,85.6% (active)
